Among the data in PubChem BioAssay (NCI) are growth values, retold here.

Compounds without any hit were thinned out: in the full panel of roughly 83,000, 20% have a hit.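 Negative percent growth values reflect cell death: -40 means 40% of the cells present at the start died, and -100 means all died.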 Unmarked numbers belong to inactive results. Active and inactive are the calls of the source. Rule for the calls: active = growth percent below 10; inactive = the rest.

Common to all, as to assay: NCI-60 one-dose screen, 48 h (100 = growth as untreated, 0 = no growth, -100 = all killed)
For one test, the system named is HCT-15 colon. Conditions: 10 µM unless noted.
The subject of a further test is HT29 colon. To be noted: 10 µM unless noted.
The test system of a further test is SNB-75 CNS. To be noted: 10 µM unless noted.
For another test, the system named is SNB-19 CNS. Conditions: 10 µM unless noted.
In a further test the test system is U251 CNS. Conditions: 10 µM unless noted.
The next test has as its system PC-3 prostate. Conditions: 10 µM unless noted.
A further test deals with SK-MEL-5 melanoma. Conditions: 10 µM unless noted.
The next test concerns UACC-62 melanoma. Conditions: 10 µM unless noted.
In another test the test system is LOX IMVI melanoma. Conditions: 10 µM unless noted.
The next test deals with SK-MEL-28 melanoma. Conditions: 10 µM unless noted.
The subject of another test is SK-MEL-2 melanoma. To be noted: 10 µM unless noted.
The next test concerns SN12C renal. Conditions: 10 µM unless noted.
A further test concerns UO-31 renal. To be noted: 10 µM unless noted.
Another test relates to TK-10 renal. Conditions: 10 µM unless noted.
In a further test the test system is ACHN renal. To be noted: 10 µM unless noted.
The test system of the next test is CAKI-1 renal. Conditions: 10 µM unless noted.
A further test has as its system A498 renal. Conditions: 10 µM unless noted.
Another test concerns MOLT-4 leukemia. Conditions: 10 µM unless noted.
The test system of the next test is CCRF-CEM leukemia. To be noted: 10 µM.

On to `CCCCCCCCCCCCCCCCNC(=S)N/N=C/c1ccc(OC)cc1`, for which the growth in the test on HCT-15 colon was 108%; with HT29 colon it was 102%; in the test with SNB-75 CNS, 113%; in the test on SNB-19 CNS it was 99.8%; in the test on U251 CNS it was 97.9%; in the test on PC-3 prostate, 88.5%. Further, the growth was 99.9% with SK-MEL-5 melanoma; 93.2% in the test on UACC-62 melanoma; 108% in the test with LOX IMVI melanoma; 109% in the test with SK-MEL-28 melanoma; 107% with SK-MEL-2 melanoma; 93.5% with SN12C renal. For the same compound, the growth is 78% in the test with UO-31 renal; 110% with TK-10 renal; 104% in the test on ACHN renal; 92% in the test on CAKI-1 renal; 113% in the test with A498 renal; 106% in the test with MOLT-4 leukemia.
As for `COc1ccc(Nc2c3ccccc3nc3ccccc23)cc1`, the growth with HCT-15 colon was 25.2%; with HT29 colon, 8.49% (active); in the test on SNB-75 CNS, 16.2%; with SNB-19 CNS, 53.2%; with U251 CNS it was 16.1%; with PC-3 prostate, 32.6%. The growth in the test on SK-MEL-5 melanoma is 24.8%; in the test on UACC-62 melanoma, 47.6%; with LOX IMVI melanoma it was 21.3%; in the test on SK-MEL-28 melanoma it was 49.7%; in the test on SK-MEL-2 melanoma it was 54.5%; with SN12C renal it was 30.1%. Further, the growth in the test with UO-31 renal was 7.72% (active); in the test on TK-10 renal it was 51.8%; in the test with ACHN renal it was -11% (active); with CAKI-1 renal, 10.2%; in the test on A498 renal, 42.1%; in the test on MOLT-4 leukemia, -9.93% (active).
Turning to `CC(O)CN(CC(C)O)N(CC(C)O)CC(C)O` (stereo not drawn), the growth with HCT-15 colon was 93.6%; with HT29 colon, 99.3%; in the test with SNB-75 CNS, 93.1%; in the test with SNB-19 CNS, 99.1%; in the test with U251 CNS, 90.9%; with PC-3 prostate, 99.4%. The growth is 105% with SK-MEL-5 melanoma; 102% with UACC-62 melanoma; 93.7% with LOX IMVI melanoma; 107% with SK-MEL-28 melanoma; 121% with SK-MEL-2 melanoma; 107% with SN12C renal. Besides, the growth was 91.1% with UO-31 renal; 99.3% in the test on TK-10 renal; 99% in the test with ACHN renal; 98.9% with CAKI-1 renal; 104% with A498 renal; 102% in the test with MOLT-4 leukemia.
Take `CC(=O)CC(=O)OC/C=C(/C)CCC=C(C)C`: the growth with HCT-15 colon is 102%; with HT29 colon, 108%; in the test on SNB-75 CNS, 105%; with SNB-19 CNS, 107%; with U251 CNS, 104%; in the test with PC-3 prostate, 111%. For the same compound, the growth in the test with SK-MEL-5 melanoma was 99.6%; in the test on UACC-62 melanoma it was 97.9%; in the test with LOX IMVI melanoma, 97.7%; in the test on SK-MEL-28 melanoma, 113%; with SK-MEL-2 melanoma it was 126%; with SN12C renal it was 94.5%. The growth with UO-31 renal was 102%; in the test on TK-10 renal, 108%; with ACHN renal, 102%; in the test with A498 renal it was 117%; with CCRF-CEM leukemia, 116%; in the test with MOLT-4 leukemia, 94.7%.
Take `O=C1C(=O)c2ccccc2C(O)=C1CCCc1ccc(Oc2ccccc2)cc1`: the growth in the test on HCT-15 colon is 74.1%; in the test on HT29 colon it was 113%; with SNB-75 CNS it was 71.2%; with SNB-19 CNS it was 62%; with U251 CNS, 36.1%; with PC-3 prostate, 37.5%. Moreover, the growth was 55.1% in the test with SK-MEL-5 melanoma; 36.5% in the test with UACC-62 melanoma; 38.9% with LOX IMVI melanoma; 74.8% in the test on SK-MEL-28 melanoma; 72.5% in the test with SK-MEL-2 melanoma; 43.5% with UO-31 renal. For the same compound, the growth in the test on TK-10 renal was 90.7%; in the test with ACHN renal, 59.4%; in the test with CAKI-1 renal it was 43.3%; in the test on A498 renal it was 66.1%; with CCRF-CEM leukemia, 32.1%; in the test on MOLT-4 leukemia, 50.3%.
As for `COC(=O)[C@H](Cc1cn(C)cn1)NC(=O)[C@H](CC(=O)OCc1ccccc1)NC(=O)Nc1cc(C(F)(F)F)cc(C(F)(F)F)c1`, the growth is -82.2% [100 µM] (active) in the test on HCT-15 colon; -85.2% [100 µM] (active) in the test with HT29 colon; -98.6% [100 µM] (active) with SNB-75 CNS; -93% [100 µM] (active) in the test on SNB-19 CNS; -96.5% [100 µM] (active) in the test on U251 CNS; -94.1% [100 µM] (active) with PC-3 prostate. In addition, the growth is -97.3% [100 µM] (active) with SK-MEL-5 melanoma; -98.3% [100 µM] (active) in the test with UACC-62 melanoma; -85.3% [100 µM] (active) in the test with LOX IMVI melanoma; -95.6% [100 µM] (active) with SK-MEL-28 melanoma; -92.6% [100 µM] (active) in the test with SK-MEL-2 melanoma; -91.1% [100 µM] (active) in the test with SN12C renal. For the same compound, the growth is -96.3% [100 µM] (active) in the test on UO-31 renal; -97.5% [100 µM] (active) in the test with TK-10 renal; -91.9% [100 µM] (active) with CAKI-1 renal; -92.3% [100 µM] (active) in the test with A498 renal; -62.8% [100 µM] (active) with MOLT-4 leukemia.
On to `C=C(C)C(C(=O)OCC)(C(=O)OCC)C(C)C`, for which the growth is 102% in the test with HCT-15 colon; 116% in the test with HT29 colon; 86.5% in the test on SNB-75 CNS; 99.9% in the test on SNB-19 CNS; 102% in the test on U251 CNS; 108% in the test on PC-3 prostate. The growth in the test with SK-MEL-5 melanoma was 98.3%; with UACC-62 melanoma it was 103%; in the test on LOX IMVI melanoma, 102%; with SK-MEL-28 melanoma it was 97%; with SK-MEL-2 melanoma, 121%; with UO-31 renal, 100%. The growth with TK-10 renal is 113%; with ACHN renal, 104%; with CAKI-1 renal, 105%; in the test on A498 renal, 110%; in the test on CCRF-CEM leukemia, 98.2%; with MOLT-4 leukemia it was 114%.
Turning to `CCCCCCCCC(=O)Nc1ccc(O)cc1`, the growth in the test with HCT-15 colon is 94.6%; in the test on HT29 colon, 94.2%; in the test on SNB-75 CNS, 76.8%; in the test with SNB-19 CNS, 112%; in the test with U251 CNS, 91.4%; in the test on PC-3 prostate, 83.2%. The growth was 96.7% with SK-MEL-5 melanoma; 92.1% in the test with UACC-62 melanoma; 84.8% in the test on LOX IMVI melanoma; 99.7% in the test with SK-MEL-28 melanoma; 93% in the test on SK-MEL-2 melanoma; 94.3% in the test with SN12C renal. The growth in the test on UO-31 renal is 61.9%; with TK-10 renal it was 87.1%; in the test with ACHN renal it was 79.2%; in the test with CAKI-1 renal it was 93.9%; in the test on A498 renal, 102%; with MOLT-4 leukemia, 57.9%.
